According to PMC4336329 (PLoS ONE, 2015):
Among all 310,000 compounds or so, about 14,000 (4.5%) showed an effect of 50% or more. Effects have a minus sign here. Shown is part of a subset that was picked to be rich in strong results.

molecular target: human ether-à-go-go-related gene (hERG) potassium channel (human, UniProt Q12809); assay: primary screen, population patch clamp on CHO cells stably expressing hERG; higher = less effect of the substance
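Also: peak tail current of the secondary pulse compared with the same well before compound.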

Sequence of human ether-à-go-go-related gene (hERG) potassium channel (Q12809 whole entry, looked up): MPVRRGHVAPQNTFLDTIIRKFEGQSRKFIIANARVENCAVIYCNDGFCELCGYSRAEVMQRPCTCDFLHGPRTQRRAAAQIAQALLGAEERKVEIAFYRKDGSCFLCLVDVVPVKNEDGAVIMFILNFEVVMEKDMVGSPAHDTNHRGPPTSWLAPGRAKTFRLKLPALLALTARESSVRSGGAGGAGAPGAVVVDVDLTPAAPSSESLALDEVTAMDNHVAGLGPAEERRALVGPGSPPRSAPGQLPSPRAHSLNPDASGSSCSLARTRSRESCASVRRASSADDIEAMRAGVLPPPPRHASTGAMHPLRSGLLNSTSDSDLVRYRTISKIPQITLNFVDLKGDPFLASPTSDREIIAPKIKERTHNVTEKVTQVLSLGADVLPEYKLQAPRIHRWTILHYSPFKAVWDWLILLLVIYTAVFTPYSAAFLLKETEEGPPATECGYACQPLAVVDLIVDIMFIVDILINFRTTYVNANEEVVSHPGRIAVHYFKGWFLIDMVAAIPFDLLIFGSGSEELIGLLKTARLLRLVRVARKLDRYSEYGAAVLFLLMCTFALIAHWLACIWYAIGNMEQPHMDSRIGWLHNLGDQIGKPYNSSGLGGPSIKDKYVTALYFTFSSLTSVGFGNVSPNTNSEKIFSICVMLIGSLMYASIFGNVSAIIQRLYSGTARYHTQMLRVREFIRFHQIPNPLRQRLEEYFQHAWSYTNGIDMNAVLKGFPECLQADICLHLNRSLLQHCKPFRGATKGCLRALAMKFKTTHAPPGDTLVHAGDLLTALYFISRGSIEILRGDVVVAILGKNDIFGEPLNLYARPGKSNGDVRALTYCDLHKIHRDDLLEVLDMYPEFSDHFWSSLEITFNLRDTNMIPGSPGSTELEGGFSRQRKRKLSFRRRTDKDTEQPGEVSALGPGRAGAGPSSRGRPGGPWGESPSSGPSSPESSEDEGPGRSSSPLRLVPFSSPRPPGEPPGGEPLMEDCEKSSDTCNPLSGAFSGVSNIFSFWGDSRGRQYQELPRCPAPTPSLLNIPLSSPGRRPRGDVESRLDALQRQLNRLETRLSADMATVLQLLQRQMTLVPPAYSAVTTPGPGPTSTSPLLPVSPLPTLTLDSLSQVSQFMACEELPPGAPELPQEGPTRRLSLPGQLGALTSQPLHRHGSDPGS

Point of comparison: COc1ccc2nc(NC(=O)c3cccs3)sc2c1, “hERG current change (%, negative = inhibition) at 10uM” value 8.71%. Against it:
- COC(=O)c1sc2nc(CN3CCOCC3)nc(N3CCOCC3)c2c1C — lower, 1.53%
- O=c1cc(N2CCN(c3ccccc3)CC2)[nH]c(=O)n1Cc1ccc(F)cc1 — lower, -25.9%
- OC1(c2ccccn2)COc2ccccc2O1 (stereo not shown) — lower, -10.5%
- CC(=O)Nc1ccc(Br)cc1C(=O)C(=O)O — lower, -2.93%
- CCCOc1ccc(-c2nnn(CC(=O)N3CCCCC3)n2)cc1 — higher, 12.9%
- N#C/C(=C\c1ccc(Cl)cc1)c1nc2ncccc2[nH]1 — lower, -15.1%
- CC1CCN(c2c(NCC3CCC(C(=O)N4CCCC(C)C4)CC3)c(=O)c2=O)CC1 (stereo not shown) — lower, 2.75%
- Oc1ccc(Cl)cc1CNCc1ccc(Cl)cc1 — lower, -3.68%
- Cc1ccc(O)c(CNCCNCc2cc(C)ccc2O)c1 — lower, -11.9%
- CCc1ccc(O)c(CNCCNCc2cc(CC)ccc2O)c1 — lower, -55.2%
- Cc1cccn2c(=O)c3cc(C(=O)NCCN4CCOCC4)c(=N)n(Cc4ccc(F)cc4)c3nc12 — lower, -72.9%
- O=C(NCCN1CCOCC1)c1cc2c(=O)n3ccccc3nc2n1Cc1ccccc1 — lower, -5.9%
- Cc1c(C)n(Cc2ccc(F)cc2)c2ccc(C(=O)NCCN3CCOCC3)cc12 — lower, -19.2%
- Cc1ccc(Cn2c(=N)c(C(=O)NCCN3CCOCC3)cc3c(=O)n4ccccc4nc32)cc1 — lower, -63.2%
- N=c1c(C(=O)NCCN2CCOCC2)cc2c(=O)n3ccccc3nc2n1Cc1ccc(F)cc1 — lower, -76.5%
- Cn1c(C(=O)NCCN2CCOCC2)cc2c(=O)n3ccccc3nc21 — higher, 10%
- CC(C)NC(=O)Cn1c(SCC(=O)c2ccc(F)cc2)nc2ccccc21 — lower, 6.27%
- COCCn1c(-c2ccc(F)cc2)nc2cccnc21 — higher, 12.1%
- O=C1C[C@H](NC(=O)OCc2ccccc2)CO1 — lower, 6.32%
- Fc1ccc(C2NCCn3cccc32)cc1.O=C(O)/C=C/C(=O)O (stereo not shown) — lower, -3.11%
- COc1ccc(NC(=O)[C@@H]2CCCN2C(=O)c2cccs2)cc1S(=O)(=O)N1CCCCC1 — lower, -6.06%
- COc1ccc2nc(NC(=O)[C@@H]3CCCN3C(=O)c3cccs3)sc2c1 — lower, -56.4%
- CCOc1ccc(NC(=O)[C@@H]2CCCN2C(=O)c2cccs2)cc1S(=O)(=O)N1CCOCC1 — lower, 6.27%
- O=C(Nc1ccccc1OC(F)F)C1CCCN1C(=O)c1cccs1 (stereo not shown) — lower, 1.98%
- Cc1ccc(NC(=O)C2CCCN2C(=O)c2cccs2)cc1C (stereo not shown) — lower, -25.5%
- O=C(Nc1ccc(OC(F)F)c(Cl)c1)[C@@H]1CCCN1C(=O)c1cccs1 — lower, -74.3%
- O=C(Nc1ccc(S(=O)(=O)N2CCCC2)cc1)C1CCCN1C(=O)c1cccs1 (stereo not shown) — lower, 0.837%
- O=C(Nc1ccc(Cl)c(S(=O)(=O)N2CCOCC2)c1)[C@@H]1CCCN1C(=O)c1cccs1 — lower, -57.6%
- CCOc1ccc(NC(=O)[C@@H]2CCCN2C(=O)c2cccs2)cc1S(=O)(=O)N1CCCCC1 — higher, 10.5%
- O=C(Nc1nc2ccc(Cl)cc2s1)[C@@H]1CCCN1C(=O)c1cccs1 — lower, 3.87%
- Cc1ccc(NC(=O)[C@@H]2CCCN2C(=O)c2cccs2)cc1S(=O)(=O)N1CCCCC1 — lower, -63.9%
- CNC(=O)CN(C)S(=O)(=O)c1ccc(OC)c(Cl)c1 — lower, 6.65%
- CC(=O)Nc1ncc(Cc2cc(Cl)ccc2Cl)s1 — lower, -1.4%
- CSc1nnc(Cn2c(=O)sc3ccccc32)n1-c1cccc(Cl)c1 — lower, -37.9%
- Cn1c(=O)c2c(ncn2CC(=O)OCC(=O)Nc2ccccc2Cl)n(C)c1=O — lower, 4.46%
- CC(NCc1ccc2c(c1)OCO2)C(=O)NC1CCCc2ccccc21.O=C(O)C(=O)O (stereo not shown) — lower, -22.6%
- CC(C(=O)NC1CCCc2ccccc21)N1CCN(Cc2ccc3c(c2)OCO3)CC1 (stereo not shown) — lower, -51.9%
- CC(C(=O)NC1CCCc2ccccc21)N1CCN(c2ccc(F)cc2)CC1 (stereo not shown) — lower, -35.6%
- COC(=O)c1cc2c(ccn2C)n1C — higher, 19.5%
- CC(C)(C)c1ccc(S(=O)(=O)/N=C2\C=C(NS(=O)(=O)c3ccccc3)C(=O)c3ccccc32)cc1 — lower, -2.61%
- COc1ccc(/C=C/C(=O)NC(=S)NN2CCCCC2c2cccnc2)cc1 (stereo not shown) — lower, -26.9%
- O=C(NC(=S)N1CCCCC1c1cccnc1)c1ccc(F)cc1 (stereo not shown) — lower, 5.06%
- O=C(NC(=S)N1CCCCC1c1cccnc1)c1ccccc1 (stereo not shown) — lower, 4.5%
- COc1ccc(/C=C/C(=O)NC(=S)NN2CCCCC2c2cccnc2)cc1OC (stereo not shown) — lower, 3.25%
- O=C(/C=C/c1ccc(F)cc1)NC(=S)N1CCCCC1c1cccnc1 (stereo not shown) — lower, -68.1%
- O=C(/C=C/c1ccc(Cl)cc1)NC(=S)NN1CCCCC1c1cccnc1 (stereo not shown) — lower, -67%
- COc1ccc(C)cc1NCc1cccc(OC)c1OC — lower, 1.13%
- COc1cc(/C=C(\C#N)C(=O)NCC2CCCO2)ccc1OCCC(C)C (stereo not shown) — lower, 4.67%
- O=C(Nc1ccccc1)N1CCCN(c2ccc(C(F)(F)F)cc2[N+](=O)[O-])CC1 — lower, -39.9%
- O=C(Cn1nc(Cc2cccnc2)c2ccccc2c1=O)NCC1COc2ccccc2O1 (stereo not shown) — lower, -57.4%
- O=C(Cn1nc(Cc2cccnc2)c2ccccc2c1=O)NCC1CCCO1 (stereo not shown) — higher, 9.7%
- O=C(Cn1nc(Cc2cccnc2)c2ccccc2c1=O)NCc1ccc2c(c1)OCO2 — lower, -25.8%
- Cc1ccc(C2CC(c3ccccc3)=NN2c2ccccc2)o1 (stereo not shown) — lower, 4.42%
- COc1ccc(C(CNC(=O)c2ccc(-c3ccccc3Cl)o2)N2CCOCC2)cc1 (stereo not shown) — lower, -23.7%
- COc1ccccc1C(CNC(=O)c1ccc(-c2ccccc2Cl)o1)N1CCCC1 (stereo not shown) — lower, -72.2%
- COc1ccccc1C(CNC(=O)c1ccco1)N1CCCC1 (stereo not shown) — lower, 1.23%
- COc1ccc(C(CNC(=O)c2oc3ccc(Br)cc3c2C)N2CCCCC2)cc1 (stereo not shown) — lower, -13.3%
- COc1ccc(C(CNC(=O)c2oc3ccc(C)cc3c2C)N2CCCCC2)cc1 (stereo not shown) — lower, 6.26%
- COc1ccc(C(CNC(=O)c2oc3ccc(F)cc3c2C)N2CCCCC2)cc1 (stereo not shown) — lower, -59.9%
- CCc1ccc2oc(C(=O)NCC(c3ccc(OC)cc3)N3CCCCC3)c(C)c2c1 (stereo not shown) — lower, -3.57%
- COc1ccc(C(CNC(=O)c2oc3ccc(Cl)cc3c2C)N2CCCCC2)cc1 (stereo not shown) — lower, -25.9%
- COc1ccc(C(CNC(=O)c2oc3cc(C)c(Cl)cc3c2C)N2CCCCC2)cc1 (stereo not shown) — higher, 16.3%
- COc1ccc(C(CNC(=O)c2oc3ccc(OC)cc3c2C)N2CCCC2)cc1 (stereo not shown) — lower, -67.5%
- COc1ccc(C(CNC(=O)c2oc3c(Cl)cccc3c2C)N2CCCC2)cc1 (stereo not shown) — lower, -50.9%
- COc1ccc(C(CNC(=O)c2oc3ccccc3c2C)N2CCCC2)cc1 (stereo not shown) — lower, -43.8%
- CC(=O)Nc1ccc(Nc2ncnc3ccccc23)cc1 — higher, 10.9%
- O=C(C(=C1N(Cc2ccc(Cl)nc2)CCN1Cc1ccc(Cl)nc1)[N+](=O)[O-])C(Cl)Cl — lower, -26.6%
- CCn1c(C)nc2cc(S(N)(=O)=O)ccc21 — higher, 21.9%
- Cc1ccc(C)c(NC(=O)c2nnn(Cc3ccccc3)c2N)c1 — lower, -6.11%
- Cc1nc(NC(=O)CSc2cc(C)c3ccccc3n2)c(Cl)cc1Cl — lower, 5.23%
- CC1CN(C(=O)CCNC(=O)c2ccc(Br)cc2)CC(C)O1 (stereo not shown) — lower, -4.12%
- O=C(CSc1ncn[nH]1)Nc1cccc2ccccc12 — lower, 3.88%
- CCC(C)(C)NC(=O)Cc1ccccc1OC — higher, 23%
- COc1ccc(C(CNC(=O)CNC(=O)c2cccc(Cl)c2)N2CCCC2)cc1 (stereo not shown) — lower, -33.8%
- COc1ccc(C(CNC(=O)c2cccc(S(=O)(=O)Nc3ccc(C)cc3)c2)N2CCCCC2)cc1 (stereo not shown) — lower, -30.7%
- COc1ccc(C(CNC(=O)c2cccc(S(=O)(=O)N3CCCCC3)c2)N2CCCC2)cc1 (stereo not shown) — lower, -43.8%
- COc1ccc(C(CNC(=O)c2cccc(NC(=O)c3cccs3)c2)N2CCCC2)cc1 (stereo not shown) — lower, -58.8%
- COc1ccc(C(CNC(=O)c2ccc(Cl)c(NC(=O)c3cccs3)c2)N2CCCC2)cc1 (stereo not shown) — lower, -70.9%
- COc1ccc(C(CNC(=O)c2cccc(Br)c2)N2CCCC2)cc1 (stereo not shown) — lower, -31.6%
- COc1cc2c(cc1OC)C(C)N(C(=O)Nc1cc(C)cc(C)c1)CC2 (stereo not shown) — lower, 4.95%
- COC(=O)c1c(NC(=O)c2ccco2)sc2c1CC(C)(C)NC2(C)C — lower, -21.2%
- Cn1c(=O)c2c(ncn2CC(=O)OCC(=O)Nc2sccc2C(N)=O)n(C)c1=O — lower, -10.1%
- COC(=O)C1=C(C)N(c2cccc3ccccc23)C(=O)C1 — lower, -6.64%
- Cc1noc(NC(=O)c2ccccc2C(F)(F)F)c1C#N — lower, -46%
